The text below walks through data of PubChem BioAssay (NCATS).

“And” between values parts separate entries of the source, which are not always exact repeats. Equal values may be shown once. Results filed as inconclusive are left out. The source made the active and inactive calls. Unless noted, the call rests on the fitted dose curve; in most records, active means well fitted curve in the direction sought with a large enough effect; inconclusive means small, poorly fitted or top-dose-only effect, or another doubt; inactive means no such curve, though single readings can be large; an effect the other way counts as inactive or inconclusive.

Experiment [1] can be described thus: Cell Viability - LYMP2-001 (AID 921).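 Further: series mostly up to about 92 µM; 0% = DMSO only and full inhibition = tetraoctylammonium bromide control wells; nearly all actives have a fitted effect of over 70% in size.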 The method, boiled down:
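Cellular ATP loss read by luciferase luminescence after 24 h compound exposure at 37 C in complete medium. LYMP2-001 lymphoblastoid cells, 2500/well; qHTS concentration-response data fitted with Hill equation for AC50.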

Experiment [2] can be described thus: MultiTox-Fluor Cytotoxicity Assay - LYMP1-002 - Dead Cells (AID 960).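 Further: cells exposed to compound for 16 h at 37 °C; 0% = DMSO and 100% = tetraoctylammonium bromide; nearly all actives have a fitted effect of over 60% in size.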 The method, boiled down: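 Concentration-dependent increases in membrane-leaked protease activity are quantified in LYMP1-002 cells after 16 hr treatment; values are normalized against DMSO and tetraoctylammonium bromide (15 uM) controls and AC50 derived by Hill modeling.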
A short description of experiment [3]: Cell Viability - LYMP2-005 (AID 967).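 Further: series mostly up to about 92 µM; plate controls were DMSO only for no effect and 92 µM tetraoctylammonium bromide control for full effect.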 In outline:
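LYMP2-005 human lymphoblastoid cells (2500/well) were treated with compounds for 24 h at 37 C. Intracellular ATP was then measured by CellTiter-Glo luminescence after 30 min at room temperature. AC50 values came from Hill-equation fits of qHTS concentration-response data.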

Experiment [4] is described as follows: Cell Viability - LYMP2-011 (AID 969).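 Further: cells exposed to compound for 24 hours; 0% = DMSO only and full inhibition = 92 µM tetraoctylammonium bromide; nearly all actives have a fitted effect of over 60% in size.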 In outline:
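Cells seeded at 2500 per well rest 5 hr before compound addition, then incubate 24 hr at 37 C. CellTiter-Glo reagent is added for 30 min at room temperature before luminescence detection.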

A short description of experiment [5]: Cell Viability - LYMP2-013 (AID 970).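 Further: series mostly up to about 92 µM; 0% = DMSO only and full inhibition = tetraoctylammonium bromide control; nearly all actives have a fitted effect of over 55% in size.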 The method, boiled down: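 In complete culture medium, human lymphoblastoid cells were dosed for 24 hr at 37 C, with tetraoctylammonium bromide (6.4pM to 92 uM) as positive control. Viability reflects luciferase-based ATP signal; AC50 derived from concentration-response curves.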
Experiment [6] can be described thus: Cell Viability - LYMP2-017 (AID 972).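 Further: series mostly up to about 92 µM; cells exposed to compound for 24 hours at 37 °C; on the % scale 0 is the no-effect control and ±100 the full control effect; nearly all actives have a fitted effect of over 55% in size.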 The method, boiled down:
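In this qHTS format, lymphoblastoid cells in complete medium receive test compound for a day at 37 C before ATP content is quantified by luciferase luminescence. Reported AC50 figures come from standard Hill-equation curve fitting.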

Experiment [7] in a line: Cell Viability - LYMP2-023 (AID 975).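 Further: cellular ATP measured by luciferase luminescence as viability proxy; series mostly up to about 92 µM; cells exposed to compound for 24 hours at 37 °C; plate controls were DMSO only for no effect and 92 µM tetraoctylammonium bromide control for full effect; nearly all actives have a fitted effect of over 55% in size.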 In outline: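 In this qHTS, ATP-based luciferase luminescence (CellTiter-Glo) is quantified in human lymphoblastoid cells after 24 hr compound treatment at 37 C; tetraoctylammonium bromide serves as positive control. Concentration-response curves are Hill-fitted to give AC50.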
The nature of experiment [8]: Cell Viability - LYMP2-002 (AID 977).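 Further: series mostly up to about 92 µM; plate controls were DMSO only for no effect and 92 µM tetraoctylammonium bromide for full effect.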 In outline:
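In this qHTS viability screen, 2500 human lymphoblastoid cells per well receive compound for 24 hr at 37 C, and luciferase-based ATP luminescence gives the viability signal. Tetraoctylammonium bromide serves as positive control.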

Experiment [9] is described as follows: Cell Viability - LYMP2-007 (AID 979).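 Further: cells exposed to compound for 24 h before reading; 0% = DMSO only and the negative end = 92 µM tetraoctylammonium bromide; nearly all actives have a fitted effect of over 60% in size.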 In outline:
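Measured via luciferase-based ATP quantitation: lymphoblastoid cells, 24 hr compound exposure at 37 C, AC50 from Hill fits.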

Experiment [10] can be described thus: Cell Viability - LYMP2-014 (AID 983).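 Further: series mostly up to about 92 µM; plate controls were DMSO only for no effect and 92 µM tetraoctylammonium bromide for full effect; nearly all actives have a fitted effect of over 50% in size.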 In outline: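 Quantitative HTS in lymphoblastoid cells: 24 hr compound exposure, then CellTiter-Glo ATP luminescence. Positive control was tetraoctylammonium bromide, 6.4pM to 92 uM.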
Experiment [11] is described as follows: Cell Viability - LYMP2-016 (AID 984).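 Further: cells exposed to compound for 24 hours at 37 °C; on the % scale 0 is the no-effect control and ±100 the full control effect; nearly all actives have a fitted effect of over 55% in size.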 In outline:
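Cytotoxicity was scored by luminescent ATP content (CellTiter-Glo) after 24 h compound exposure at 37 C of a human lymphoblastoid line at 2500 cells/well. Concentration-response data were fitted to the Hill equation for AC50.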

The nature of experiment [12]: Cell Viability - LYMP2-018 (AID 985).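 Further: plate controls were DMSO only for no effect and tetraoctylammonium bromide at 92 µM for full effect; nearly all actives have a fitted effect of over 50% in size.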 In outline: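 In this qHTS viability assay, cells are treated for 24 hr and cellular ATP is quantified by luciferase-based luminescence, with tetraoctylammonium bromide as positive control.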
Experiment [13] can be described thus: Cell Viability - LYMP2-020 (AID 986). The method, boiled down: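 Cells at 2500 per well receive a 24 hr compound exposure at 37 C. Viability is measured as ATP-dependent luciferase luminescence, with AC50 modeled from qHTS concentration-response curves.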
A short description of experiment [14]: Cell Viability - LYMP2-022 (AID 987). The method, boiled down:
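In this qHTS cytotoxicity screen, compound titrations were incubated 24 hr at 37 C with human lymphoblastoid cells in complete medium. Luciferase-based ATP luminescence provided the viability signal.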

Experiment [15] is described as follows: Cell Viability - LYMP2-024 (AID 988).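 Further: plate controls were DMSO only for no effect and 92 µM tetraoctylammonium bromide for full effect; nearly all actives have a fitted effect of over 60% in size.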 In outline:
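Cells at 2500 per well received compound for 24 hr after a 5 hr settling period. Viability was scored by CellTiter-Glo luminescence, with AC50 from Hill fits.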

The target of experiment [16] is Retinoic acid receptor RXR-alpha (Homo sapiens) (UniProt P19793). In words: qHTS assay for small molecule agonists of retinoid X receptor alpha signaling (AID 588544; calls by dose curve; further: potency means the concentration at half of the fitted maximal effect;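 on activation: 0% = DMSO basal wells and 100% = reference agonist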). On the technique in general: In qHTS, concentration-response curves come from the screen itself.
A short description of experiment [17]: qHTS assay for small molecule antagonists of retinoid X receptor alpha signaling (AID 588546; active means well fitted inhibition curve with a large enough effect in the signal ratio, with a control signal flat, not every such curve was filed as active; the % refers to the signal ratio;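 further: cells stimulated with 9-cis-retinoic acid as agonist; on the % scale 0 is the no-effect control and ±100 the full control effect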). The settings on record: HEK293T RXRa-UAS-bla, beta-lactamase ratio, antagonist mode; measured here: W530 green channel, cytotoxicity proxy. The method, boiled down: (§1)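 Beta-lactamase reporter inhibition, read as CCF4 fluorescence ratio (ex 405, em 460/530 nm) after 2 h at RT. HEK293T UAS-bla cells, 2500/well, were stimulated with 9-cis-RA at 500 or 100 nM final alongside test compound for 18 h at 37 C.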

For experiment [18], the target named is Retinoic acid receptor RXR-alpha (Homo sapiens) (UniProt P19793). The experiment is described as above. The settings on record: HEK293T RXRa-UAS-bla, beta-lactamase ratio, antagonist mode. In outline:
as §1

The nature of experiment [19]: qHTS assay for small molecule disruptors of the mitochondrial membrane potential - 1 hr assay (AID 651754; calls by dose curve; further: on the % scale 0 is the no-effect control and ±100 the full control effect; nearly all actives have a fitted effect of over 35% in size). The method, boiled down:
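In this qHTS format, a 1 hr compound treatment of HepG2 cells precedes Mito-MPS staining, and membrane potential is judged from aggregate (red) against monomer (green) fluorescence intensity.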

Experiment [20] is described as follows: qHTS assay for environmental chemicals that activate the Aryl hydrocarbon Receptor (AhR) signaling pathway (AID 651777). Further: % of control where 0% means no effect; nearly all actives have a fitted effect of over 15% in size. Conditions: 1A2-DRE human hepatoma cells, luciferase, 24 h; activation: stronger effect = higher value. In outline: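 Following a 24 hr incubation with test chemicals at 37 C and 5% CO2, 1A2-DRE human hepatoma cells received One-Glo reagent; after 30 min at room temperature, luciferase output reflected CYP1A2 induction via AhR.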

Sequence of Retinoic acid receptor RXR-alpha (Homo sapiens) (P19793 whole entry, looked up): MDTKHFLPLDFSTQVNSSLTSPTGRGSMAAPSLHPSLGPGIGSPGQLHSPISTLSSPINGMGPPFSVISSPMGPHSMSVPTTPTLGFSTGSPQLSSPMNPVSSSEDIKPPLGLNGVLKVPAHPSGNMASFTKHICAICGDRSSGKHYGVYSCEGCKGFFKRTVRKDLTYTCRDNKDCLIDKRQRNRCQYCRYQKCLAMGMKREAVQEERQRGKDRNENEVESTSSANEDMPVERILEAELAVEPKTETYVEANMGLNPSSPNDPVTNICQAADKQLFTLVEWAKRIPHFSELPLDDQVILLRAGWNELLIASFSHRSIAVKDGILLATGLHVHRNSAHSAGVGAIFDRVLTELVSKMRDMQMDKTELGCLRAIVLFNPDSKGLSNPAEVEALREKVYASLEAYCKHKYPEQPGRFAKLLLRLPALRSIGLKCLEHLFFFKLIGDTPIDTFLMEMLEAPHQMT

`O=C=NC1CCCCC1`: the Potency entry in experiment [1], in experiment [2], in experiment [3], in experiment [4], in [5] and in experiment [6] was “inactive” in each case. Further, the Potency entry in [7], in experiment [8], in experiment [9], in experiment [10], in experiment [11] and in experiment [12] was “inactive” in each case. Moreover, the Potency entry in [13], in experiment [14], in experiment [15], in experiment [16] and in experiment [19] was “inactive” each time. The max response in experiment [17] was -7.8% and -5.15%; in experiment [18] it was 12.3% (inactive) and -18.1% (inactive). Also, the activation in experiment [20] was 2.61% (inactive) and 5.17% (inactive).
As to `N#CCCCl`, the Potency result in experiment [1], in [2], in [3], in experiment [4], in experiment [5] and in experiment [6] was “inactive” each time. For the same compound, the Potency entry in experiment [7], in experiment [8], in [9], in experiment [10], in experiment [11] and in experiment [12] was “inactive” throughout. For the same compound, the Potency entry in experiment [13], in experiment [14], in [15], in experiment [16] and in experiment [19] was “inactive” in each case. Further, the max response was 2.8% and 0.773% in [17]; 15.2% (inactive) and 9.43% (inactive) in experiment [18].
In the case of `Clc1nc(Cl)nc(Cl)n1`, the Potency result in experiment [1], in experiment [2], in experiment [3], in experiment [4], in experiment [5] and in [6] was “inactive” in each case. The Potency result in [7], in experiment [8], in experiment [9], in [10], in experiment [11] and in experiment [12] was “inactive” in each case. The Potency result in [13], in experiment [14], in [15], in [16] and in [19] was “inactive” each time. The max response in [17] is -2.29% and -4.83%; in [18], 12.3% (inactive) and -0.616% (inactive). For the same compound, the activation in experiment [20] was 1.36% (inactive) and 0.55% (inactive).
In the case of `CCOP(=S)(OCC)Oc1ccc([N+](=O)[O-])cc1`, the Potency entry in experiment [1], in experiment [2], in experiment [3], in experiment [4], in [5] and in experiment [6] was “inactive” each time. The Potency entry in experiment [7], in experiment [8], in experiment [9], in experiment [10], in [11] and in experiment [12] was “inactive” in each case. Besides, the Potency entry in experiment [13], in [14], in experiment [15] and in experiment [16] was “inactive” in each case. For the same compound, the max response in [17] is 14.9% and 8.35%; in experiment [18] it was 10.9% (inactive) and -20.1% (inactive). Further, the activation in [20] was 8.97% (inactive).
For `Nc1c(Cl)c(Cl)nc(C(=O)O)c1Cl`, the Potency entry in experiment [1], in [2], in experiment [3], in [4], in experiment [5] and in [6] was “inactive” throughout. Besides, the Potency entry in experiment [7], in experiment [8], in experiment [9], in experiment [10], in experiment [11] and in experiment [12] was “inactive” each time. Also, the Potency result in experiment [13], in experiment [14], in [15], in [16] and in experiment [19] was “inactive” in each case. The max response is 15% and 5.55% and 11.1% in [17]; -3.97% (inactive) and -1.67% (inactive) and -10.4% (inactive) in experiment [18]. For the same compound, in experiment [20], the activation was 6.67% (inactive) and 13.8% (inactive) and 2.52% (inactive).
Take `O=NN(CCO)CCO`: the Potency result in experiment [1], in experiment [2], in experiment [3], in experiment [4], in experiment [5] and in [6] was “inactive” in each case. In addition, the Potency result in [7], in [8], in experiment [9], in experiment [10], in [11] and in experiment [12] was “inactive” throughout. For the same compound, the Potency result in experiment [13], in experiment [14], in experiment [15], in experiment [16] and in experiment [19] was “inactive” in each case. For the same compound, the max response was -0.955% in experiment [17] and 16.4% (inactive) in experiment [18]. In addition, the activation in experiment [20] is -0.118% (inactive).
Consider `C[C@]12CC[C@H]3[C@@H](CCC4=CC(=O)CC[C@@]43C)[C@@H]1CC[C@@H]2O`, for which the Potency entry in [1], in experiment [2], in experiment [3], in [4], in experiment [5] and in [6] was “inactive” throughout. Further, the Potency entry in experiment [7], in experiment [8], in experiment [9], in experiment [10], in [11] and in [12] was “inactive” each time. The Potency result in experiment [13], in experiment [14], in [15] and in experiment [19] was “inactive” each time. Moreover, the Potency in experiment [16] was 12.6 µM (active). The activation in [20] was -1.35% (inactive).
